# From PubChem BioAssay AID623911 (Vanderbilt High Throughput Screening Facility, 2012)
# About 770 (37%) of roughly 2,100 compounds were called active.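 How the source made its calls: active means by-eye trace score of 1 for enhancers or -1 for inhibitors, so actives lie on both sides (some results past the limit were not filed as active); inactive means score 0, or 3 fluorescent, or 4 baseline rise.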 This is one part of the list.
# Target: G protein-activated inward rectifier potassium channel 2 (Homo sapiens) + G protein-activated inward rectifier potassium channel 1 (Homo sapiens) (UniProt P48051+P48549)
# Sequence (P48051 whole entry, looked up): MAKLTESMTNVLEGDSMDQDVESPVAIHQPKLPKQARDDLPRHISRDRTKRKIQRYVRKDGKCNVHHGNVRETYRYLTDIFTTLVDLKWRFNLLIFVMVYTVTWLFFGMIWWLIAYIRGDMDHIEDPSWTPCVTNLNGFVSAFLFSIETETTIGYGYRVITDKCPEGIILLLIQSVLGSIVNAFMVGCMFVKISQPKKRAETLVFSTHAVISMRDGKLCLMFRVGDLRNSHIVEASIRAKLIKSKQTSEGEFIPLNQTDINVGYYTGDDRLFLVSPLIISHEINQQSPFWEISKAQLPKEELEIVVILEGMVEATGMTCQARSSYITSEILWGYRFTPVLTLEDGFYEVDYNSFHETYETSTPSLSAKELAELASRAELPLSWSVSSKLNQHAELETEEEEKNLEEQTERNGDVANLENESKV
# Sequence (P48549 whole entry, looked up): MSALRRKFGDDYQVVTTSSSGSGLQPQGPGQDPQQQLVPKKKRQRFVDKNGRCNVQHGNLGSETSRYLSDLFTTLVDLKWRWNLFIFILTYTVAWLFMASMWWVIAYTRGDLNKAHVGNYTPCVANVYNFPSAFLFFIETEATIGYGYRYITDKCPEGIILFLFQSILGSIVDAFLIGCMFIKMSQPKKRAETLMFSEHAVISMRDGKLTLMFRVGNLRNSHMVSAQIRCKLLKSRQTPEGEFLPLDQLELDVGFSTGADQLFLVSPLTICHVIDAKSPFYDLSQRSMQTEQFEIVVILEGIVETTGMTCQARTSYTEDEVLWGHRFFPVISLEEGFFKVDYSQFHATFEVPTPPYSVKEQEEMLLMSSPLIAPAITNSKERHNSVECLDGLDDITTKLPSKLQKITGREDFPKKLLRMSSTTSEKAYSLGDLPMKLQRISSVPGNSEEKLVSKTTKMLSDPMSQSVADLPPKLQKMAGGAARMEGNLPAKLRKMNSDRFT
# Experiment: GIRK1/2 thallium flux modulators, retest, confirmation, cell-based, HEK293 rmGlu8/hGIRK1/2, FluoZin-2 (AID 623911)
# Conditions: HEK293 rmGlu8/hGIRK1/2, thallium flux FluoZin-2; actives lie on both sides; glutamate co-added at its EC20 level
row,SMILES,manual score
1,S=c1[nH]nc(CSCc2ccc(Cl)cc2Cl)n1-c1ccccc1,0 (inactive)
2,CC1=NN(C(N)=S)C(=O)C1N=Nc1ccccc1C (stereo not given),1 (active)
3,CC(C)NC(=S)N/N=C/c1cc(Br)ccc1O,0 (inactive)
4,Cc1cccc(-n2c(-c3csc(C(C)C)c3)n[nH]c2=S)c1,0 (inactive)
5,COc1cc(NC(=O)Cn2nnc(-c3ccccc3N)n2)cc(OC)c1,1 (active)
6,O=C(O)c1cccc(Nc2nc(N3CCOCC3)nc(N3CCOCC3)n2)c1,0 (inactive)
7,O=C(NC(=Nc1ccccc1)N1CCOCC1)Nc1ccccc1,1 (active)
8,CCCn1c(SCc2nc3sc(C)c(C)c3c(=O)[nH]2)nc2ccccc2c1=O,0 (inactive)
9,COc1cc(NC(=O)Cc2cccs2)cc(OC)c1,1 (active)
10,Cc1cccc(C(=O)NC(=S)NNC(=O)c2ccc(Cl)cc2)c1,1 (active)
11,CC1CSc2ccccc2NC1=S (stereo not given),0 (inactive)
12,O=C(C1CCN(c2ncnc3c2sc2cccc(F)c23)CC1)N1CCOCC1,0 (inactive)
13,Cc1ccc(C(=O)Nc2cnc3ccccn3c2=O)cc1,0 (inactive)
14,CC(=O)C1=C(C)NC(SCc2ccc(C#N)cc2)=C(C#N)C1c1ccco1 (stereo not given),-1 (active)
15,COc1ccc(NC(=O)C(=O)NNC(=O)c2cccs2)cc1,1 (active)
16,Cc1cc(C)c2oc(-c3ccc(C)c(NC(=S)NC(=O)c4cccs4)c3)nc2c1,0 (inactive)
17,Cn1c2ccccc2c2cc(C(=O)NNS(=O)(=O)c3ccc(F)cc3)sc21,0 (inactive)
18,C/C(=N\NC(=O)COc1ccc(C)cc1C(C)C)c1ccc(-n2ccnc2)cc1,-1 (active)
19,COc1ccc(C2CC(c3ccc(Cl)c(Cl)c3)Nc3nc(N)nn32)cc1 (stereo not given),1 (active)
20,Cc1cccn2c(=O)c3cc(C#N)c(=NC(=O)c4cccnc4)n(CC4CCCO4)c3nc12 (stereo not given),3 (inactive)
21,Cc1ccc(NC(=S)c2nc3ccccc3[nH]2)cc1,1 (active)
22,CC(=O)Nc1ccc(S(=O)(=O)NC(C(=O)O)C2=CCC=CC2)cc1 (stereo not given),0 (inactive)
23,CCOc1ccc(-c2nc(-c3ccc(OC)cc3)no2)cc1OCC,0 (inactive)
24,Cc1ccc(S(=O)(=O)N2CCN(C)CC2)cc1-c1nnc2c3ccccc3c(C)nn12,0 (inactive)
25,Cc1ccccc1N=Nc1c(C)[nH]n(C(N)=S)c1=O,1 (active)
26,O=C(Nc1nnc(-c2ccc3c(c2)CCCC3)o1)c1ccccc1,1 (active)
27,O=C(N/N=C\c1ccc(Cl)s1)c1cccs1,1 (active)
28,CCOC(=O)C(C(=O)OCC)c1cc(Br)c2noc3c2c1C(=O)c1ccccc1-3,3 (inactive)

row,SMILES,manual score
1,Fc1ccccc1CNC(=S)Nc1ccc(Cl)cc1,1 (active)
2,COC(=O)C(NC(=O)COc1ccccc1)(Nc1nc2c(s1)CCCC2)C(F)(F)F (stereo not given),-1 (active)
3,Fc1cccc(-n2c(-c3ccco3)nc3nc4ccccc4nc32)c1,0 (inactive)
4,O=C(Nc1ccc(F)cc1)c1cccnc1N1CCOCC1,0 (inactive)
5,CC(C)COc1ccc(Cc2cnc(N)nc2N)cc1,0 (inactive)
6,CCN(CC)S(=O)(=O)c1csc(C(=O)NCc2ccccc2)c1,0 (inactive)
7,CCCc1nc2ccccc2c(=O)n1/N=C/c1c(C)[nH]n(-c2ccc(C)cc2)c1=O,1 (active)
8,COC(=O)c1sc(N2C(=O)C(O)=C(C(=O)c3ccc(C)o3)C2c2ccc(F)cc2)nc1C (stereo not given),0 (inactive)
9,CCOC(=O)C1=NNC(C(=O)c2ccc(OC)cc2)C1c1ccccc1 (stereo not given),0 (inactive)
10,Cc1c(C(=O)NCc2cccnc2)oc2ccc(S(=O)(=O)N3CCC4(CC3)OCCO4)cc12,0 (inactive)
11,O=C(c1oc(=O)c2ccccc2c1-c1ccccc1)N1CCN(C2CCCCC2)CC1,-1 (active)
12,CCOC(=O)C1=C(C)OC(N)=C(C#N)C1c1cncc(-c2ccc(F)cc2)c1 (stereo not given),-0.5 (inactive)
13,O=S(=O)(Nc1nc(-c2sccc2Cl)cs1)c1cc(Cl)ccc1Cl,0 (inactive)
14,CCOC(=O)c1ccccc1Nc1cn(C(C)=O)c2ccccc12,-0.5 (inactive)
15,Cc1ccccc1-n1nnc2c(=O)oc3ccccc3c21,0 (inactive)
16,O=C1c2ccccc2C(Nc2ccc3c(c2)OCCO3)N1Cc1ccccc1 (stereo not given),-1 (active)
17,COC(=O)c1sc(NC(=S)NC(=O)c2ccccc2Cl)nc1C,1 (active)
18,CCc1nnc(NC(=O)CSc2nnc(C3CCCCC3)n2-c2cccc(Cl)c2)s1,0 (inactive)
19,O=C(NC(=S)N1CCCCC1)C12CC3CC(CC(C3)C1)C2,0.5 (inactive)
20,CCOC(=O)c1sc2ncnc(NCc3ccco3)c2c1C,1 (active)
21,Oc1c(C=NCc2ccncc2)sc2ccccc12,1 (active)
22,CCN(CC)S(=O)(=O)c1cc(NC(=O)Cn2cnc3ccccc3c2=O)ccc1C,1 (active)
23,Cc1cc2c(cc1C)C(=O)NC(C)(C)C2,0 (inactive)
24,CCc1cc(C(N)=O)c(NC(=O)c2ccc(OC)cc2)s1,0 (inactive)
25,CCOC(=O)c1[nH]c(C)c(C(=O)NC2CCCCC2)c1C,0 (inactive)
26,CCCCN(CCCC)c1ccc(C(=O)c2ccccc2C(=O)O)c(O)c1,0 (inactive)
27,Cc1ccc(S(=O)(=O)N/N=C/c2ccc(OC3CSC3)cc2)cc1,0 (inactive)
